Consider 39 compounds from PubChem BioAssay (NCI).

Values joined by “and” are separate entries in the source; they are usually repeats but may differ in a detail not shown here. Identical values can stand only once. The panel holds about 83,000 compounds, 20% with a hit somewhere; the sample as a whole holds those more often.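 Note: values are percent growth. 100 is the growth of untreated cells, values between 100 and 0 indicate rising inhibition; between -100 and 0 indicates cell death.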 Active and inactive are the calls of the source.

For one assay, the system named is A498 renal. As to the kind of experiment: NCI-60 one-dose screen, 48 h (100 = growth as untreated, 0 = no growth, -100 = all killed). Particulars: 10 µM. The method, then: Growth inhibition of the A498 human tumor cell line is measured as a screen for anti-cancer activity. Cells are grown in 96 well plates and exposed to the test compound for 48 hours. Compounds are tested at a single concentration, which is 10^-5 M for most compounds. The reported endpoint is percent growth (GI% or GIPRCNT), where numbers from 0 - 100% represent growth inhibition, and numbers from -100% - 0 represent cell death. For example, a value of 40 represents 60% growth inhibition. A value of 0 means no net growth occurred over the course of the experiment. A value of -40 indicates 40% of cells at the beginning of the experiment died by the end of the experiment. A value of -100 means all cells are dead at the end of the experiment.
NCI-60 Human Tumor Cell Lines Screen was performed using the standard one-dose NCI protocol, which is described in more detail at https://dtp.cancer.gov/discovery_development/nci-60/default.htm.
Compounds with GIPRCNT values below 10 were considered active. Activity score was based on GIPRCNT using the following formula: […]
Score is 0 for GIPRCNT values of 100 or above, 50 for GIPRCNT values of 0, and 100 for GIPRCNT values of -100.
For the compound `CC(C)(C)c1cc(NC(=O)Cc2ccc(-c3cnc4cc(-c5cnn(CCN6CCOCC6)c5)ccc4n3)cc2)no1`, the growth was -26.9% (active).

Still in this assay, the particulars now being: 10 µM unless noted.
Turning to `O=C1OC(Oc2ccc(Br)cc2)(c2ccccc2)c2ccccc21` (stereo not given), the growth was 80.1% (inactive) and 93.7% (inactive).
Still for that read-out and setting: the figure for `CC1(c2ccc3ccccc3c2)CCC(=O)O1` (stereo not given) is 113% (inactive).
`CCOC(=O)c1sc(N)nc1-c1ccccc1`: the growth was 94.5% (inactive).
Regarding `Cc1n[nH]c(=O)n(/N=C\c2c[nH]c3ccccc23)c1=O`, the growth is 103% (inactive).
With `Nc1cc2c(cc1N)-c1ccccc1C2`, the growth was 88.2% (inactive) and 103% (inactive).
With `c1ccc(N(c2ccccc2)c2ccccc2)cc1`, the growth is 117% (inactive).
As to `O=C(c1ccc(Cl)cc1)C(NCCO)c1ccc(Cl)cc1` (stereo not given), the growth is 92.7% (inactive) and 110% (inactive).
On the same count and under the same terms, the figure for `COc1cc(C(=O)c2ccc3c(c2)OCO3)cc(OC)c1OC` is 6.18% (active); for `Fc1ccccc1Nc1n[nH]c(=S)s1` it is 94.6% (inactive); for `O[C@H](c1cc(C(F)(F)F)nc2c(C(F)(F)F)cccc12)[C@@H]1CCCCN1` it is 67% (inactive) and 52% (inactive).
On the same count and under the same terms, the figure for `CC(C(=O)O)n1cc(C#N)c(=O)[nH]c1=O` (stereo not given) is 107% (inactive).
On to `Cn1c(=O)n(-c2ccc(C(C)(C)C#N)cc2)c2c3cc(-c4cnc5ccccc5c4)ccc3ncc21`, for which the growth was -46.3% (active) and -44.5% (active).
For `O=CC(O)C(O)C(O)CO` (stereo not given), the growth is 94.8% (inactive) and 109% (inactive).
Regarding `CCN1CCN(CCNc2nccc(-c3c(-c4cccc(O)c4)nc4sccn34)n2)S1(=O)=O`, the growth is 74.2% (inactive) and 66.8% (inactive).
Regarding `NC(=O)c1ccccc1OCC(O)CO` (stereo not given), the growth is 94.6% (inactive).
With `O=C(O)C1(C(=O)O)CCC1.[NH2-].[NH2-].[Pt+2]`, the growth is 111% (inactive) and 98.4% (inactive).
As to `CC(=O)NC(Cc1ccccc1)C(=O)Oc1ccc2ccccc2c1` (stereo not given), the growth was 130% (inactive) and 97.2% (inactive).
With `CC(=O)c1ccc2c(c1)N(CCCN1CCN(CCO)CC1)c1ccccc1S2`, the growth was 85.1% (inactive) and 28.6% (inactive).
As to `CC1(C)[C@@H](OC(=O)CCC(=O)O)CC[C@]2(C)[C@H]3C(=O)C=C4[C@@H]5C[C@@](C)(C(=O)O)CC[C@]5(C)CC[C@@]4(C)[C@]3(C)CC[C@@H]12`, the growth was 112% (inactive) and -65.7% (active).
As to `N=C1N=C(N)CS1`, the growth was 90.7% (inactive).
`Cc1cccc(/C=C\C(=O)c2ccc(Cl)cc2)c1`: the growth was 78.9% (inactive) and 54.4% (inactive).
On to `Clc1ccc(NC(Nc2ccc(Cl)cc2)C(Cl)(Cl)Cl)cc1`, for which the growth was 107% (inactive) and 101% (inactive).
Still for that read-out and setting: the same measure for `CC(CN=Cc1ccccc1O)N=Cc1ccccc1O` (stereo not given): 121% (inactive) and 105% (inactive); for `O=C(O)CCCCc1ccc([N+](=O)[O-])cc1`: 84.4% (inactive) and 127% (inactive); for `Cn1cc(-c2cc3c(Nc4ccc(CC(=O)Nc5cc(C(C)(C)C)on5)cc4)ncnc3[nH]2)cn1`: -60.1% (active).
Still for that read-out and setting: the figure for `N#C/C(=C1C=C/C(=N/O)C(Br)=C/1)c1ccccc1` is 63.7% (inactive); for `NCCSC(C[N+](=O)[O-])c1ccccc1Cl` (stereo not given) it is 36% (inactive).
In the case of `CCN(CC)CCNc1ccc(C)c2sc3ccccc3c(=O)c12` (tested in a mixture with another compound), the growth was 102% (inactive) and 75.7% (inactive).
With `CNc1ccc2nc3ccc(=[N+](C)C)cc-3sc2c1`, the growth was 57.8% (inactive) and 49.1% (inactive).
The same measure, in the same setting: the figure for `S=C1SCN(Cc2ccccc2)CN1Cc1ccccc1` is 74.4% (inactive); for `Cc1cc(=O)[nH]c(O)c1C#N` it is 114% (inactive) and 111% (inactive); for `CCOC(=O)Nc1nc2ccccc2[nH]1` it is 117% (inactive) and 42.3% (inactive).
With `CC(C)CNC(=O)c1ccccc1C(=O)NC1(C(=O)NCC(C)C)CCCC1`, the growth is 84.2% (inactive) and 123% (inactive).
Take `Cn1cnc([N+](=O)[O-])c1Sc1ncnc2nc[nH]c12`: the growth is 87.7% (inactive) and 103% (inactive).
In the case of `CCN(CC)CCCC(C)Nc1ccnc2cc(Oc3ccccc3)ccc12` (stereo not given), the growth was 59.1% (inactive) and 55.4% (inactive).
As to `CC(=O)Nc1cccc2c1CCCC2`, the growth is 97.8% (inactive) and 121% (inactive).
For the compound `Nc1ccccc1Nc1ccccc1`, the growth is 105% (inactive).
On the same count and under the same terms, the same measure for `Nc1ncnc2c1ncn2C1CC(O)C(CO)O1` (stereo not given): 105% (inactive) and 98.5% (inactive).

The same assay, now with this note: 30 µM.
On to `CC(C)(C)c1cc(NC(=O)Cc2ccc(-c3cnc4cc(-c5cnn(CCN6CCOCC6)c5)ccc4n3)cc2)no1`, for which the growth was -14.9% (active).
